Where “and” joins values, the source holds several entries; their conditions need not be identical. Identical values can stand only once. Results filed as inconclusive are left out. For part of these data: Entries with a potency or affinity are not part of this list. Calls of active or inactive are those of the source.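 The calls were made as follows, unless noted: active = normalized viability below 100% at a tested concentration; inactive = the rest.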
What was measured:
[1] = target: 6-phosphogluconate dehydrogenase, decarboxylating (Homo sapiens) (UniProt P52209); assay: 6PGD enzyme inhibitors, primary screen, biochemical, human, recombinant enzyme, NADPH absorbance (AID 1159550;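 active = at least 20% inhibition of 6-phosphogluconate dehydrogenase activity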); conditions: recombinant 6PGD, NADPH absorbance 341 nm; at 10 µM; stronger effect = higher value
6-phosphogluconate dehydrogenase, decarboxylating (Homo sapiens), sequence (P52209 whole entry, looked up): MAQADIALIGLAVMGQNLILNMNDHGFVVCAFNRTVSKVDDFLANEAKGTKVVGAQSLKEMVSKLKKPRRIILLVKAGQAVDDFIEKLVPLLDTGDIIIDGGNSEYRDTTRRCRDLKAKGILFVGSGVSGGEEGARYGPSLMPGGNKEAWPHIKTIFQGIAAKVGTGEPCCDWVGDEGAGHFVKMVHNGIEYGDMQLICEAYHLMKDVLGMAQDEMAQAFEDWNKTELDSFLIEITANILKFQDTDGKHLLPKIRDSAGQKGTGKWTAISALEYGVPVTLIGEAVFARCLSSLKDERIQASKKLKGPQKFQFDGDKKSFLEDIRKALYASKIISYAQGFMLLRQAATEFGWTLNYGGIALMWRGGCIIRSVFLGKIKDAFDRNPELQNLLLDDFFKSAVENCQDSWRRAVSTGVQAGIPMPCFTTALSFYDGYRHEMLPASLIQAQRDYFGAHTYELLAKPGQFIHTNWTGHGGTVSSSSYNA

[2] = differential killing of epithelial or mesenchymal cells, primary screen, imaging, PC-3E GFP, TEM4-18 mCherry, co-culture (AID 1345086;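 active = compounds killing one labelled cell type while sparing the other, by normalised counts and ratio limits, not self-fluorescent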;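 as to all read-outs here: cells exposed to compound for 72 h before imaging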;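 as to red/green cell ratio (normalised): normalised mesenchymal count divided by normalised epithelial count so high means epithelial killing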); conditions: imaging cell counts, at 1 µM; for red/green cell ratio (normalised): actives lie on both sides, counts scaled to control wells, 1 = unselective
[3] = growth inhibition of DIPG glioma cells, dose response, cell-based, SU-DIPG-XIII, MIPE4.0, CellTiter-Glo, qHTS (AID 1347061; cut-off not given, nearly all actives have AC50 up to about 37 µM;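 also: cells exposed to compound for 48 hours before readout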); conditions: SU-DIPG-XIII viability, CellTiter-Glo ATP luminescence
[4] = sensitizers of A549 cells to miR-34 induction, primary screen, imaging, A549 dox-inducible miR-34, nuclei and caspase counts (AID 1347080;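 active = compounds whose cell count with miR-34 switched on is under 0.7 times the count with it off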); conditions: A549 miR-34 inducible, Hoechst nuclei count, 48 h
[5] = survival rescue of mitochondrial mutant cells in low glucose, primary screen, MELAS cybrids, Rieske KO mouse fibroblasts, CellTiter-Glo (AID 1508586;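 active = mean z-score across replicates of 1.96 or higher in either the MELAS or the Rieske mutant cell line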;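 also: z relative to plate mean and SD of compound and empty wells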)
[6] = ovarian cancer cell viability with rucaparib, profiling panel, oncology-focused library, rucaparib conditional (AID 1508598); conditions: patient-derived ovarian cancer cells, CellTiter-Glo viability, 144 h, stronger effect = lower value
[7] = target: Mitogen-activated protein kinase 7 (Homo sapiens) (UniProt Q13164); assay: ERK5 transactivation activators in reporter cells, primary screen, cell-based, HTS (AID 1508626;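 active = luciferase signal above three times the same-plate solvent-only control wells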;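 also: luciferase driven by Gal4-ERK5 fusion binding five Gal4 sites before minimal TATA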); conditions: HeLa Gal4-ERK5 transactivation, 18 h, at 5 µM, stronger effect = higher value
Mitogen-activated protein kinase 7 (Homo sapiens), sequence (Q13164 whole entry, looked up, the tested form may be a part): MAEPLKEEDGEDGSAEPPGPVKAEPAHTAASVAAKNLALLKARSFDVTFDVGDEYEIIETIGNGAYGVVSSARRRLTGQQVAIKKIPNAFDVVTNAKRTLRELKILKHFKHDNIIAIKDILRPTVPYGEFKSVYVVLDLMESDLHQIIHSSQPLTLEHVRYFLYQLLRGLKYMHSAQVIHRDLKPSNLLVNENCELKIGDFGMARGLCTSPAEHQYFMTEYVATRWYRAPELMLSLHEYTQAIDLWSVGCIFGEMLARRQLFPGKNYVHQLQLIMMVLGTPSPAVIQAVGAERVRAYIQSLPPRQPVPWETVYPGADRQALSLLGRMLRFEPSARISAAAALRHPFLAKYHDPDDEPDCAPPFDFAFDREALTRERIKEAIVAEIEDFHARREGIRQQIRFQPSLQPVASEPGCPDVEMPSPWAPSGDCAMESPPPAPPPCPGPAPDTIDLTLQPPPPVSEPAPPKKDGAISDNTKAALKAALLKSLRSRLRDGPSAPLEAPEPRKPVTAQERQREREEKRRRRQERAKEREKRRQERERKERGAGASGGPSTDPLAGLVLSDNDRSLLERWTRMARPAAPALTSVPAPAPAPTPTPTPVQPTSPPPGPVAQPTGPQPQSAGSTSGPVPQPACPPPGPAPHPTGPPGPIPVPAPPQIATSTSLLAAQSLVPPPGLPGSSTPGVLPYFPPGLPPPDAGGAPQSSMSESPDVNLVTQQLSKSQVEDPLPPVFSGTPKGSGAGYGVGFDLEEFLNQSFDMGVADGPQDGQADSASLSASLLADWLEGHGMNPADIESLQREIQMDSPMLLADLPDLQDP

[8] = liver-stage malaria parasite growth inhibition, primary screen, cell-based, HepG2, luciferase luminescence, HepG2 viability (AID 624349; in the data active = parasite load remaining mostly below about 12%, no sharp cut-off; inactive = mostly above about 10%;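 also: 100% = mean of DMSO negative control wells on the same plate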); conditions: P. berghei liver stage in HepG2, luciferase luminescence, concentration not given here; parasite load remaining: stronger effect = lower value; viability: measured here: HepG2 viability without parasites
[9] = growth inhibition of DIPG glioma cells, dose response, cell-based, JHH-DIPG-1, MIPE4.0, CellTiter-Glo, qHTS (AID 1347062; cut-off not given, nearly all actives have AC50 up to about 27 µM); conditions: JHH-DIPG-1 viability, CellTiter-Glo ATP luminescence
[10] = viability rescue of complex I mutant cybrids, primary screen, cell-based, galactose medium, ATP luminescence (AID 1645843;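 active = z-score of at least 1.8 in each of two replicates, scored against plate mean and spread of sample wells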;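 also: positive z means more ATP and so rescue of galactose-driven cybrid death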); conditions: complex I mutant cybrid cells, 72 h, stronger effect = higher value
[11] = polyglutamine-triggered caspase-3 activation inhibitors, cell-based (AID 1583); conditions: polyglutamine-induced caspase-3 activation, cell assay; stronger effect = higher value;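 tested at 10 µM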
[12] = suppressors of polyQ aggregation in yeast, 75Q-TubU reporter (AID 1593); conditions: Yeast 75Q polyglutamine aggregation reporter
[13] = rescue of polyQ-huntingtin neuronal dysfunction in worms, whole organism, C. elegans mechanosensory neurons, N-terminal huntingtin (AID 1599); conditions: touch response, stronger effect = higher value
[14] = inhibitors of mitochondrial cytochrome c release, biochemical, purified mitochondria (AID 1603); conditions: stronger effect = lower value;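 also: mouse liver mitochondria challenged with calcium chloride; signal normalized to the plate average as 100%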
[15] = inhibitors of polyQ protein aggregation (AID 1604); conditions: polyglutamine-induced protein aggregation inhibition assay; stronger effect = higher value; tested at 2.5 µM
[16] = enhancers of glutamate uptake in motor neurons, MN-1 cell line (AID 1612); conditions: MN-1 motor neuron cells, stronger effect = higher value;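 also: tested at 1 µM final; 0% = mean of DMSO vehicle wells on each plate; positive means more glutamate uptake than control and negative means less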
[17] = reducers of polyQ inclusions in PC12 cells, cell-based, NGF-treated PC12, GFPQ80 (AID 1614); conditions: PC12 NGF-treated GFP-polyQ80 inclusion reduction;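 also: lower means fewer inclusions and 0 means no inclusions at all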
[18] = suppressors of polyglutamine aggregation in yeast, 75Q-TubH (AID 1616); conditions: S. cerevisiae 75Q-TubH polyglutamine aggregation suppression; stronger effect = higher value
[19] = target: NAD(+) hydrolase SARM1 (Homo sapiens) (UniProt Q6SZW1); assay: SARM1 TIR NADase inhibitors, cell lysate, NAD-Glo luminescence (AID 1508614;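 active = compound whose remaining NAD level is above about 45 nM, limit read from the data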;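 also: higher remaining NAD means stronger inhibition of SARM1 NADase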); conditions: SAM-TIR HEK293T lysate NADase, at 1 µM, stronger effect = higher value
NAD(+) hydrolase SARM1 (Homo sapiens), sequence (Q6SZW1 whole entry, looked up): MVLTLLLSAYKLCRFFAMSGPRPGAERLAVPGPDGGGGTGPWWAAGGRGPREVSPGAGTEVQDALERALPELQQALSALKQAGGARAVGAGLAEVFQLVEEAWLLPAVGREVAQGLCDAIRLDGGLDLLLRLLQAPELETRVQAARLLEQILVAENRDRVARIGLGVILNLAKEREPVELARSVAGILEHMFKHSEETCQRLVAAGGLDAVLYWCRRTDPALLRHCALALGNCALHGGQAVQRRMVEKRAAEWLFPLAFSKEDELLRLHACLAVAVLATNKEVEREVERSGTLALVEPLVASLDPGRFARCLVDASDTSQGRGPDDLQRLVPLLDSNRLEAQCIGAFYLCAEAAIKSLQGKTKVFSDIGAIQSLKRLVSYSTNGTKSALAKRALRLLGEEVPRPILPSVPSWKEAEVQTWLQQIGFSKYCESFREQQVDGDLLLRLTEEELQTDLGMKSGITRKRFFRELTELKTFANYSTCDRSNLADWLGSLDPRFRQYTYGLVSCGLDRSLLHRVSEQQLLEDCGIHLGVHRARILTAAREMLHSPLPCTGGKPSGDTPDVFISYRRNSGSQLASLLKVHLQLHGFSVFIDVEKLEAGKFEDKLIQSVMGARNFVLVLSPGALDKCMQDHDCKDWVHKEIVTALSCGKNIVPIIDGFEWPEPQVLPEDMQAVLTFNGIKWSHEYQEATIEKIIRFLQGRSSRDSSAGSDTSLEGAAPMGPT

[20] = measured here: epithelial PC-3E GFP cell survival
[21] = measured here: mesenchymal TEM4-18 mCherry cell survival
[22] = stronger effect = lower value, cell number ratio, induced over uninduced
[23] = measured here: relative caspase fold change +Dox/-Dox
[24] = measured here: total cells with miR-34 induction, stronger effect = lower value
[25] = measured here: total cells without miR-34 induction
[26] = MELAS cybrid survival, CellTiter-Glo 48 h, stronger effect = higher value
[27] = Rieske KO mouse fibroblast survival, CellTiter-Glo 72 h

**Q.** What does the source list for `Cc1cc(O)c2c(c1)C(=O)c1cccc(O)c1C2=O`?
**A.** inhibition [1]: 2.69% (inactive); red/green cell ratio (normalised) [2]: 1.03 (inactive); normalised cell number [2, 20]: 0.99; normalised cell number [2, 21]: 1.02; outcome [3]: inactive; fold change [4, 22]: 0.938 (inactive); fold change [4, 23]: 0.889; cell count [4, 24]: 10200; cell count [4, 25]: 10900; z-score [5, 26]: -0.322 (inactive); z-score [5, 27]: 0.837; viability ([6]; at 0.000305 µM, OCI-C5x cells, with rucaparib 10 µM, 100% = cells with rucaparib alone): 120% (inactive); viability ([6]; at 0.000305 µM, OCI-C5x cells, without rucaparib): 106% (inactive); viability ([6]; at 0.000305 µM, OCI-P5x cells, with rucaparib 20 µM, 100% = cells with rucaparib alone): 93.2% (active); viability ([6]; at 0.000305 µM, OCI-P5x cells, without rucaparib): 92.5% (active); viability ([6]; at 0.00122 µM, OCI-C5x cells, with rucaparib 10 µM, 100% = cells with rucaparib alone): 115% (inactive); viability ([6]; at 0.00122 µM, OCI-C5x cells, without rucaparib): 113% (inactive); viability ([6]; at 0.00122 µM, OCI-P5x cells, with rucaparib 20 µM, 100% = cells with rucaparib alone): 92.4% (active); viability ([6]; at 0.00122 µM, OCI-P5x cells, without rucaparib): 95.7% (active); viability ([6]; at 0.00488 µM, OCI-C5x cells, with rucaparib 10 µM, 100% = cells with rucaparib alone): 117% (inactive); viability ([6]; at 0.00488 µM, OCI-C5x cells, without rucaparib): 112% (inactive); viability ([6]; at 0.00488 µM, OCI-P5x cells, with rucaparib 20 µM, 100% = cells with rucaparib alone): 94.8% (active); viability ([6]; at 0.00488 µM, OCI-P5x cells, without rucaparib): 102% (inactive); viability ([6]; at 0.0195 µM, OCI-C5x cells, with rucaparib 10 µM, 100% = cells with rucaparib alone): 115% (inactive); viability ([6]; at 0.0195 µM, OCI-C5x cells, without rucaparib): 103% (inactive); viability ([6]; at 0.0195 µM, OCI-P5x cells, with rucaparib 20 µM, 100% = cells with rucaparib alone): 104% (inactive); viability ([6]; at 0.0195 µM, OCI-P5x cells, without rucaparib): 104% (inactive); viability ([6]; at 0.0781 µM, OCI-C5x cells, with rucaparib 10 µM, 100% = cells with rucaparib alone): 112% (inactive); viability ([6]; at 0.0781 µM, OCI-C5x cells, without rucaparib): 113% (inactive); viability ([6]; at 0.0781 µM, OCI-P5x cells, with rucaparib 20 µM, 100% = cells with rucaparib alone): 105% (inactive); viability ([6]; at 0.0781 µM, OCI-P5x cells, without rucaparib): 107% (inactive); viability ([6]; at 0.313 µM, OCI-C5x cells, with rucaparib 10 µM, 100% = cells with rucaparib alone): 102% (inactive); viability ([6]; at 0.313 µM, OCI-C5x cells, without rucaparib): 104% (inactive); viability ([6]; at 0.313 µM, OCI-P5x cells, with rucaparib 20 µM, 100% = cells with rucaparib alone): 101% (inactive); viability ([6]; at 0.313 µM, OCI-P5x cells, without rucaparib): 109% (inactive); viability ([6]; at 1.25 µM, OCI-C5x cells, with rucaparib 10 µM, 100% = cells with rucaparib alone): 114% (inactive); viability ([6]; at 1.25 µM, OCI-C5x cells, without rucaparib): 118% (inactive); viability ([6]; at 1.25 µM, OCI-P5x cells, with rucaparib 20 µM, 100% = cells with rucaparib alone): 111% (inactive); viability ([6]; at 1.25 µM, OCI-P5x cells, without rucaparib): 109% (inactive); viability ([6]; at 5 µM, OCI-C5x cells, with rucaparib 10 µM, 100% = cells with rucaparib alone): 121% (inactive); viability ([6]; at 5 µM, OCI-C5x cells, without rucaparib): 114% (inactive); viability ([6]; at 5 µM, OCI-P5x cells, with rucaparib 20 µM, 100% = cells with rucaparib alone): 97.2% (active); viability ([6]; at 5 µM, OCI-P5x cells, without rucaparib): 108% (inactive); luciferase signal [7]: 64 AU (inactive)

**Q.** With `O=C(CCc1ccc(O)cc1)c1c(O)cc(O)cc1O[C@@H]1O[C@H](CO)[C@@H](O)[C@H](O)[C@H]1O` as the molecule, how does the parasite load remaining [8] read?
**A.** Its parasite load remaining is 28.4% (inactive).

**Q.** What about the viability [8] of the same molecule?
**A.** The viability was 69.5%.

**Q.** What about the inhibition [1] of the same molecule?
**A.** The inhibition was 5.05% (inactive).

**Q.** What about the red/green cell ratio (normalised) [2] of the same molecule?
**A.** Its red/green cell ratio (normalised) is 1 (inactive).

**Q.** And the normalised cell number [2, 20]?
**A.** Its normalised cell number is 0.89.

**Q.** And the normalised cell number [2, 21]?
**A.** Its normalised cell number is 0.89.

**Q.** What about the outcome [3] of the same molecule?
**A.** Its outcome is “inactive”.

**Q.** And the outcome [9]?
**A.** Its outcome is “inactive”.

**Q.** And the fold change [4, 22]?
**A.** Its fold change is 0.867 (inactive).

**Q.** What about the fold change [4, 23] of the same molecule?
**A.** Its fold change is 1.41.

**Q.** What about the cell count [4, 24] of the same molecule?
**A.** Its cell count is 9120.

**Q.** What about the cell count [4, 25] of the same molecule?
**A.** Its cell count is 10500.

**Q.** What about the z-score [5, 26] of the same molecule?
**A.** The z-score was -0.633 (inactive).

**Q.** What about the z-score [5, 27] of the same molecule?
**A.** The z-score was -1.43.

**Q.** And the luciferase signal [7]?
**A.** The luciferase signal was 28 AU (inactive).

**Q.** And the z-score [10]?
**A.** Its z-score is -0.075 (inactive).

**Q.** What does the source list for `CN(C)CCN(Cc1cccs1)c1ccccn1`?
**A.** inhibition [11]: 23.7%; score [12]: 1.21; rescue above control [13]: -13.2; cytochrome c release ratio [14]: 0.66; inhibition of aggregation [15]: 81.4%; glutamate uptake change [16]: -6.5%; inclusion score [17]: 2; aggregation suppression score [18]: 1.19; inhibition [1]: 15.9% (inactive); red/green cell ratio (normalised) [2]: 1.12 (inactive); normalised cell number [2, 20]: 1.1; normalised cell number [2, 21]: 1.22; fold change [4, 22]: 1.16 (inactive) and 0.855 (inactive) and 0.861 (inactive); fold change [4, 23]: 0.908 and 1.23 and 2.97; cell count [4, 24]: 11200 and 8440 and 11600; cell count [4, 25]: 9630 and 9870 and 13500; z-score [5, 26]: 0.365 (inactive); z-score [5, 27]: -0.164; remaining NAD [19]: 10 nM (inactive); luciferase signal [7]: 36 AU (inactive); z-score [10]: 0.215 (inactive)

**Q.** For `COc1cc2c(cc1OC)[C@@H]1C(=O)c3ccc4c(c3O[C@@H]1CO2)C=CC(C)(C)O4`, which inhibition [1] is on record?
**A.** Its inhibition is -0.416% (inactive).

**Q.** And the red/green cell ratio (normalised) [2]?
**A.** Its red/green cell ratio (normalised) is 0.71 (inactive).

**Q.** What about the normalised cell number [2, 20] of the same molecule?
**A.** The normalised cell number was 0.9.

**Q.** What about the normalised cell number [2, 21] of the same molecule?
**A.** The normalised cell number was 0.64.

**Q.** And the AC50 [3]?
**A.** Its AC50 is 23.5 µM (active).

**Q.** And the luciferase signal [7]?
**A.** The luciferase signal was 44 AU (inactive).
